High-throughput results deposited in PubChem BioAssay by National Center for Advancing Translational Sciences (NCATS).
AmpC no deterg: inhibitors of E. coli AmpC beta-lactamase without detergent; P00811; AmpC nitrocefin hydrolysis, absorbance 480 nm, 0.0001% Triton; Potency, µM (doses to about 57.1 µM), actives largely listed as inhibitors; actives 0.52% (n = 330,000); AID 485341; also: nearly all actives have a fitted effect of over 20% in size
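20 mM phosphate pH 7.0 + 0.01% (detergent screen) or 0.0001% Triton X-100; 5.3 nM AmpC reagent; cpd preinc 15 min RT; nitrocefin (800 uM stock) to start; A480 q20 s × 4 min; Activity was normalised to no-enzyme and no-compound control wells.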
Sm TGR block: S. mansoni TGR enzyme inhibition | purified TGR, DTNB reduction, TNB absorbance 405 nm | Q962Y6 | actives 3% (n = 360,000) | Potency, µM (doses to about 114 µM), usual class: inhibitors | AID 485364; also: nearly all actives have a fitted effect of over 60% in size
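First, TGR (20 nM dispensed) and NADPH were mixed with compound. Second, a 15 min room-temperature incubation followed. Third, further NADPH and then DTNB were added to start the reaction. Finally, TNB absorbance was monitored kinetically.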
RE007 growth inh: less growth of the S. pombe RE007 Vpr strain; AID 651644; S. pombe RE007 Vpr strain, BacTiter-Glo ATP luminescence, 24 h; Potency, µM (doses to about 92.2 µM), actives largely listed as inhibitors; actives 0.21% (n = 360,000); active = well fitted falling curve with a large enough effect; inconclusive = small, poorly fitted or top-dose-only effect; inactive = no such curve, though single readings can be large or run the other way; also: nearly all actives have a fitted effect of over 50% in size
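Fission yeast RE007 carrying one integrated HIV-1 vpr copy, seeded at OD 0.01 in PMG+AL medium with 23 nL pinned compound. Grown 24 h at 30 degrees; viability read by BacTiter-Glo luminescence after 5 min.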
AmpC detergent: inhibitors of E. coli AmpC beta-lactamase with detergent; P00811; AmpC hydrolysis of nitrocefin, absorbance 480 nm, 0.01% Triton; Potency, µM (series often up to 114 µM), actives largely listed as inhibitors; AID 485294; actives 0.041% (n = 370,000); also: nearly all actives have a fitted effect of over 25% in size
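20 mM phosphate pH 7.0 + 0.01% (detergent screen) or 0.0001% Triton X-100; 5.3 nM AmpC reagent; cpd preinc 15 min RT; nitrocefin (800 uM stock) to start; A480 q20 s × 4 min; Activity was normalised to no-enzyme and no-compound control wells.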
Giardia FBPA inh: Giardia lamblia aldolase inhibition | A8B2U2 | purified Giardia FBPA | Potency, µM (top dose mostly 59.6 µM), most hits filed as inhibitors | actives 0.71% (n = 290,000) | AID 2451; also: nearly all actives have a fitted effect of over 55% in size
Target sequence (A8B2U2 whole entry, looked up): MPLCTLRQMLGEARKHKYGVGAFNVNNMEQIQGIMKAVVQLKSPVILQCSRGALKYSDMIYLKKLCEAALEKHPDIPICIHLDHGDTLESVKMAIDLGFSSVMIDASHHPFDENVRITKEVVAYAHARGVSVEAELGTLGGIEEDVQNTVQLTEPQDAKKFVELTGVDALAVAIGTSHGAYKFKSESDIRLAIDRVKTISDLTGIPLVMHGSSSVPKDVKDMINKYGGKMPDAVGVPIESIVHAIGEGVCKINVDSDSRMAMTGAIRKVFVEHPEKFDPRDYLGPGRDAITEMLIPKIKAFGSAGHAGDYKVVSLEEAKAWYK
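40 nM FBPA preincubated 10 min at RT with compound (up to 57.5 uM final), then substrate plus GAPDH/TPI/NAD/arsenate coupling and diaphorase/resazurin added. Fluorescence read after 20 min at RT, 525/598 nm.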
Of the large screens only hits and unclear results are named; the others gave an inactive call. Only some compounds are listed: those with a hit (about 3.4% of all), similar ones and a draw of the others. Unless noted, calls follow the shape of the dose curve; as a rule, active = well fitted curve in the direction sought with a large enough effect; inconclusive = small, poorly fitted or top-dose-only effect, or another doubt; inactive = no such curve, though single readings can be large; an effect the other way counts as inactive or inconclusive.

Cc1ccc(/C=C2\SC(=S)N(/N=C/c3cc([N+](=O)[O-])ccc3O)C2=O)o1	Sm TGR block 8.91µM, RE007 growth inh inconclusive
CC(=O)N(C)Cc1ccc(C(=O)CSc2nnc(C3CC3)n2C2CC2)cc1	none (no result: Giardia FBPA inh)
CCC1(C)Cc2c(sc3c2c(=O)n(-c2ccccc2)c(=O)n3C)CO1 (centres undefined)	none
O=C(/C=C/[C@H]1O[C@@H](n2ccc(=O)[nH]c2=O)[C@H](O)[C@@H]1O)NCc1ccco1	none (no result: AmpC no deterg, Sm TGR block, AmpC detergent, Giardia FBPA inh)
COc1ccc(-c2cc(C(=O)NCCCn3ccnc3)c3ccccc3n2)c(OC)c1	AmpC detergent inconclusive
CCCn1c(SCC(=O)N2c3ccccc3Sc3ccccc32)nc2c1c(=O)n(C)c(=O)n2C	none
CC1(OC(=O)C2CCCC2)C(=O)C=C2C=C(c3ccsc3)N(Cc3ccco3)C=C2C1=O (centres undefined)	Sm TGR block 25.1µM, Giardia FBPA inh inconclusive
CCOC(=O)NC1(Nc2cccc(Cl)c2)Oc2ccccc2O1	Sm TGR block 50.1µM
Cc1cccc(OCc2nnc(SCCC(=O)O)n2-c2ccccc2)c1	Sm TGR block 79µM, AmpC detergent inconclusive
O=S(=O)(c1ccc(-c2csc(Nc3ccc(F)cc3)n2)cc1)N1CCCC1	AmpC no deterg 8.9µM
COCCCNC(=S)NNC(=O)c1cc(-c2ccncc2)nc2ccccc12	AmpC detergent inconclusive
Cc1sc(NC(=O)c2ccco2)c(C(c2cccnc2)N2CCC(C)CC2)c1C (centres undefined)	Sm TGR block 17.8µM
CNC(=S)N(Cc1ccco1)Cc1cc2cc3c(cc2[nH]c1=O)OCCO3	Sm TGR block 14µM
COc1ccc(N2C(=O)/C(=C/c3ccc(N(C)C)o3)C(=O)NC2=S)cc1	Sm TGR block inconclusive
COc1ccc(/C=N/NC(=O)CC(=O)NC2CCCCC2)cc1	none
O=C(NC1CCCCC1)C1c2ccccc2OCC(=O)N1Cc1ccccn1 (centres undefined)	none (no result: AmpC no deterg, Sm TGR block, AmpC detergent, Giardia FBPA inh)
Cc1ccc(S(=O)(=O)C2(C(=O)Nc3cccc(F)c3)CC2)cc1	AmpC no deterg 2.8µM, AmpC detergent inconclusive
Cc1ccccc1Cn1nc(C)c(NC(=O)c2noc3c2CCc2ccccc2-3)c1C	AmpC no deterg 4µM, AmpC detergent inconclusive
CCCc1nc(SCC(=O)N2CCCc3ccccc32)c2c(=O)n(C)c(=O)n(C)c2n1	AmpC no deterg 40µM
O=C(NC(=S)Nc1ccc(F)c(Cl)c1)C1CC1	Sm TGR block 15.8µM (no result: Giardia FBPA inh)
COc1ccc(-c2coc3cc(O)ccc3c2=O)c(O)c1O	Giardia FBPA inh 18µM (no result: AmpC no deterg, Sm TGR block, RE007 growth inh, AmpC detergent)
CN(C)Cc1cc(O)c(CN(C)C)cc1O	Sm TGR block 2.5µM, Giardia FBPA inh inconclusive
Cc1ccc(/C=C2\C(=O)NC(=S)N(c3ccc(F)cc3)C2=O)o1	Sm TGR block 1.58µM, Giardia FBPA inh inconclusive
CCNc1ccc(Br)cc(C(=O)/C=C/c2c(Cl)cccc2Cl)c1=O	Sm TGR block 0.89µM, Giardia FBPA inh inconclusive
S=C(NCCc1ccccc1)NCCc1ccccc1	none
O=c1ccc2ccc(Oc3ccc([N+](=O)[O-])cc3[N+](=O)[O-])cc2o1	Sm TGR block 40µM (no result: RE007 growth inh)
O=C(Nc1nnc(-c2ccc3c(c2)CCCC3)o1)c1c(F)cccc1F	none
CC1=CC(C)(C)N2C(=O)C(=O)c3cc(OC(=O)c4ccco4)cc1c32	RE007 growth inh inconclusive, Giardia FBPA inh inconclusive (no result: Sm TGR block)
COc1cc2cc(CN(Cc3nnnn3Cc3ccccc3)CC3CCCO3)c(=O)[nH]c2cc1OC (centres undefined)	Sm TGR block inconclusive, AmpC detergent inconclusive
Cc1nc(C)c(/C(O)=C/c2nc3ccc([N+](=O)[O-])cc3oc2=O)o1	Giardia FBPA inh 13µM (no result: RE007 growth inh)
O=[N+]([O-])c1ccc(N/N=C/c2cccc(O)c2O)c(S(=O)(=O)N2CCOCC2)c1	AmpC no deterg 11µM, Giardia FBPA inh inconclusive (no result: Sm TGR block)
COC(=O)C1=NN(N=O)C2(CC(=O)N(c3cc(C)cc(C)c3)C2=O)C1 (centres undefined)	Sm TGR block 25µM
Cc1ccccc1C(=O)NC(=S)NCCc1ccccc1	Sm TGR block 7.08µM
O=C(NCc1ccco1)[C@@H]1CCCN1C(=O)c1cccs1	Sm TGR block 39.8µM
Nc1ccc(-c2nc3ccccc3o2)cc1	none
Cc1ccc(C2CC(c3cccc(Cl)c3)n3nc(N)nc3N2)cc1 (centres undefined)	AmpC no deterg 6.3µM, AmpC detergent inconclusive
CCOC(=O)C(C)CC(C)C(=O)N1CCOCCN(C(=O)C(C)CC(C)C(=O)OCC)CCOCC1 (centres undefined)	none
CC(C)NS(=O)(=O)c1ccc(CCC(=O)NCc2ccncc2)cc1	none
CCC(=O)NC(C)c1nc2ccccc2n1C (centres undefined)	none
CCOc1cc(N2CCOCC2)c(OCC)cc1NC(=O)COc1ccccc1[N+](=O)[O-]	none
Cc1ccc(NC(=O)CN2C(=O)CCc3cc(S(=O)(=O)N4CCCCC4)ccc32)cc1N(C)C	none (no result: AmpC no deterg, RE007 growth inh, Giardia FBPA inh)
CCOC(=O)C1CCCc2c1[nH]c1c(C(N)=O)cccc21 (centres undefined)	none
CC(C)c1ccc(C2CC(=O)N3CN(C)CSC3=C2C#N)cc1 (centres undefined)	AmpC detergent inconclusive, Giardia FBPA inh inconclusive
Cc1ccccc1OCC(=O)N/N=C/c1ccncc1	AmpC detergent inconclusive
CC1=CC(=Nc2c(C)n(C)n(-c3ccccc3)c2=O)C=CC1=O	Sm TGR block 2.8µM, Giardia FBPA inh 3.5µM (no result: RE007 growth inh)
COc1cccc(O)c1O	Giardia FBPA inh 18µM (no result: AmpC no deterg, Sm TGR block, RE007 growth inh, AmpC detergent)
O=C(CSc1nc2ncccc2o1)Nc1cccc(C(F)(F)F)c1	Sm TGR block inconclusive (no result: AmpC no deterg, RE007 growth inh, Giardia FBPA inh)
CCC(C)(C)n1nnnc1C(c1ccc(OC)c(OC)c1)N1CCN(c2ccccc2)CC1 (centres undefined)	Sm TGR block 50µM
O=C(COC(=O)c1cc(-c2ccco2)nc2ccccc12)NCc1ccc2c(c1)OCO2	Sm TGR block 8.91µM, AmpC detergent inconclusive
O=C(c1cc(-c2ccco2)nc2ccccc12)N1CCN(Cc2ccccc2)CC1	Sm TGR block 14.1µM (no result: Giardia FBPA inh)
